Source: PubChem
E coli Lon inh: inhibitors of E. coli Lon protease, primary screen, biochemical, fluorescence polarization. purified E. coli Lon protease. 360,000 compounds, 0.42% hits. inhibition, % at 7.94 µM. P0A9M0; in the data active = inhibition above about 13%, passing the limit was not always enough
GLD-1 RNA inh: GLD-1/TGE RNA complex disruptors, primary screen, biochemical, fluorescence polarization | inhibition, % at 5.96 µM | 320,000 compounds, 0.44% hits | purified GLD-1 + fluorescein TGE RNA | Female germline-specific tumor suppressor gld-1 (Caenorhabditis elegans), Q17339;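 active = percent inhibition above a per-plate cutoff, the plate mean of test compounds plus 3 SD, cut at about 30% in these data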
BCLXL inh: inhibitors of human Bcl-xL, primary screen, biochemical, fluorescence polarization, HTS. Bcl-2-like protein 1 (Homo sapiens), Q07817. GST-Bcl-xL / FITC-Bim BH3 peptide fluorescence polarization. inhibition, % at 10.9 µM. 320,000 compounds, 0.7% hits. AID 2129, 2009;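 active = inhibition above the mean of all tested compounds plus 3 SD, cutoff set per campaign, cut at about 30% in these data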;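 also: inhibitors lower millipolarization by displacing the labeled peptide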
MCL1-BIM inh: inhibitors of MCL1 binding to BIM-BH3, primary screen, biochemical, fluorescence polarization | GST-MCL1 / FITC-Bim-BH3 fluorescence polarization | inhibition, % at 10.9 µM | Induced myeloid leukemia cell differentiation protein Mcl-1 (Homo sapiens), Q07820 | 320,000 compounds, 0.68% hits;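 active = inhibition above the mean inhibition of all tested compounds plus 3 SD, set per campaign, cut at about 40% in these data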;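 also: higher means more loss of mP so more displacement of Bim peptide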
MEX-5 binding: MEX-5 zinc finger RNA-binding disruptors – biochemical, C. elegans, fluorescence polarization, MLPCN library, primary screen; Zinc finger protein mex-5 (Caenorhabditis elegans), Q9XUB2; MEX-5/FITC-TCR2 RNA binding; active compounds read low; activity score (negative = inhibition of binding), % at 10 µM; 300,000 compounds, 0.38% hits;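 active = inhibition past about -25% in most replicates, and total fluorescence under double the plate's negative control median, limit read from the data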
Target sequence (Q9XUB2 whole entry, looked up): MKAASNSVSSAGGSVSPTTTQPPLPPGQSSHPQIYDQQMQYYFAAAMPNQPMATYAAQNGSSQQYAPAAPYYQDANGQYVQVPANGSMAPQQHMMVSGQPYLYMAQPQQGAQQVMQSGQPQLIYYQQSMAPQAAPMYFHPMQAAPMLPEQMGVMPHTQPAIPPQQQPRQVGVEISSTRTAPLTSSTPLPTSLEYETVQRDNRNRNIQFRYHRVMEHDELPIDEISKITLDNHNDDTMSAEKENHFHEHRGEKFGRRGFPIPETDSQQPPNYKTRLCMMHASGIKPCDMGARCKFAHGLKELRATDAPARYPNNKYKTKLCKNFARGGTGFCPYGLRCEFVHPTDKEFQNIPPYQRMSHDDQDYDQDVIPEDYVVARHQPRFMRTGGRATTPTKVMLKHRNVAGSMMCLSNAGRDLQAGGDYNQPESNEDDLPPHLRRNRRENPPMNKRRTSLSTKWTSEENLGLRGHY
A number is an active result; 0 = inactive; ? = inconclusive; - = not tested or not shown. The list is not random: actives were taken first. Their share in the collection is about 1.4%.

SMILES	E coli Lon inh	GLD-1 RNA inh	BCLXL inh	MCL1-BIM inh	MEX-5 binding
CCCCCCc1cc2cc(S(=O)(=O)c3ccc(F)cc3)c(=O)oc2cc1O	0	60	0	0	0
CC(C)C1Cc2c(sc(NC(=S)NC(=O)c3ccccc3)c2C#N)CO1 (stereo unspecified)	0	0	0	0	0
Cc1ccc(NC(=S)Nc2ccccn2)cc1C	0	0	0	0	0
CN(C)Cc1csc(NC(=O)Nc2ccccc2-c2ccccc2)n1	0	-	-	-	-
O=C(COc1cccnc1[N+](=O)[O-])Nc1c(Cl)cccc1Cl	0	0	-	-	-
CC1(OC(=O)C2CCCC2)C(=O)C=C2C=C3CCCCN3C=C2C1=O (stereo unspecified)	0	0	32	47	0
CC(CN1CCC(n2nccc2NC(=O)c2ccccc2Cl)CC1)c1ccccc1 (stereo unspecified)	0	0	33	0	0
C=CCN1C=C2C(=O)C(C)(OC(=O)c3ccco3)C(=O)C(C=C)=C2C=C1C1CC1 (stereo unspecified)	-	0	32	0	0
Cc1cc(C(=O)N/N=C2\CC(=O)CC(C)(C)C2)c2ccccc2n1	0	63	0	0	0
CC1(C)CC(=O)C2=C(C1)Nc1ccccc1NC2c1cccs1 (stereo unspecified)	0	0	0	0	0
O=S(=O)(c1cccs1)N1CN(Cc2ccc(Cl)cc2)c2nc3ccccc3nc21	0	0	0	0	-
COc1ccc(NC(=O)c2cc(-c3cc(F)ccc3OCC3CCCO3)n[nH]2)c(C)c1 (stereo unspecified)	0	-	-	-	-
C=CC1=C2C=C(C3CC3)N(CCCN(CC)CC)C=C2C(=O)C(C)(OC(=O)c2ccco2)C1=O (stereo unspecified)	0	0	41	0	0
COc1ccc(/C=c2\sc3nc(=O)c(C)nn3c2=O)c(OC)c1	0	0	0	0	-40
COc1ccc(CNC(=O)c2cnc3cc(C)ccn3c2=O)cc1	0	0	0	0	-28
CC(C)C[C@H]1CNC(=O)C(=O)N1CC1CCN(CCC(C)c2ccccc2)CC1 (stereo partly specified)	0	-	-	-	-
COc1ccccc1CCC(=O)Nc1ccc(S(=O)(=O)Nc2ncccn2)cc1	0	-	-	-	-
CCCCCCCCN1C(=O)[C@H](CC(=O)NCc2cccc(C(F)(F)F)c2)C[C@@]2(C(=O)OC)CCCCC=C12	0	-	-	-	-
CC1(C(=O)NS(=O)(=O)c2ccc(C#N)cc2)CCN1C(=O)c1ccccc1CCc1ccccc1 (stereo unspecified)	0	-	-	-	-
CCN1C(=C(C#N)C#N)C=Cc2cc(C)ccc21	0	41	0	0	0
O=C(COC(=O)c1cc(-c2ccco2)nc2ccccc12)NCc1ccccc1	0	0	0	0	0
COc1ccccc1N1C(=O)c2cccc3c(C(=O)O)ccc(c23)C1=O	0	0	0	0	0
CCCCn1c(-c2ccccc2C)nc2cc3[nH]c(=O)c(C(C)C)nc3cc21	0	0	30	0	0
c1cnc2c(-c3cccc4nccn34)cccc2c1	0	-	-	-	-
COC(=O)N/N=C/c1cn(CCOc2cccc(OC)c2)c2ccccc12	0	0	0	0	0
SMILES	E coli Lon inh	GLD-1 RNA inh	BCLXL inh	MCL1-BIM inh	MEX-5 binding
O=C(C(=Cc1ccc(O)cc1)c1ccccc1)c1ccccc1	0	-	-	-	-
COc1ccc(-n2c(N)c(C(=O)Nc3c(C)n(C)n(-c4ccccc4)c3=O)c3nc4ccccc4nc32)cc1	0	0	0	0	0
COc1cc(C(CCN2CCCC2)c2c(OC)cc(OC)c3c(-c4ccccc4)cc(=O)oc23)cc(OC)c1OC (stereo unspecified)	0	0	0	0	-48
CCN(CC)c1ccc2cc(C#N)c(=O)oc2c1	0	0	0	0	-57
COc1ccc(-c2ccc(/C=N/N3C(=O)C4C5C=CC(C6CC56)C4C3=O)o2)c([N+](=O)[O-])c1 (stereo unspecified)	0	0	31	0	0
Oc1ccc(/C=N/Nc2ncnc3nc[nH]c23)cc1	0	0	0	0	-29
CCN1/C(=C\C=C(C(C)=O)C(C)=O)Sc2ccccc21	0	0	0	0	?
COc1ccc(/C=N/Nc2cc(C)nc3c(C)cccc23)cc1	0	0	0	0	0
CC1(OC(=O)C2CCCC2)C(=O)C=C2C=C(C3CC3)OC=C2C1=O (stereo unspecified)	-	44	50	42	0
C[C@@H]1CN([C@H](C)CO)C(=O)c2c(c3ccccc3n2C)-c2ccccc2CO[C@H]1CN(C)S(=O)(=O)c1cn(C)cn1	0	-	-	-	-
Cc1cc(N=Cc2c(O)n(-c3ccc4c(c3)OCO4)c(=O)c3ccccc23)ccn1	0	0	0	0	-31
O=C(N/C(=C\c1ccco1)C(=O)N1CCCC1)c1ccccc1	0	0	40	41	0
